Measured values taken from the supplement of paper PMC12632987.

Target: UCHL1, P09936
Test: median log2 fold change of GCK-ALFA target abundance (FLAG IP / Myc IP barcode read proportion) (log2 ratio); each designed protein is fused to an ALFA-tag nanobody in HEK293 cells to bring the named protein to FLAG-tagged glucokinase (GCK); Myc marks an untargeted standard; higher = target protein stabilised (more abundant)
Details: target protein: 3xFLAG-MCP-GCK-ALFA reporter; HEK293 landing pad (RPLP)
Outline: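 An ALFA-nanobody-fused binder library was recombined into HEK293 landing-pad cells and induced with 2 μg mL^−1 doxycycline. Cells were transfected with a plasmid expressing a FLAG-tagged target and a Myc-tagged standard. After 48 h, lysates underwent anti-FLAG and anti-Myc immunoprecipitation, and circular RNA barcodes were reverse transcribed, amplified and sequenced. Target abundance is the per-binder median log2 ratio of FLAG to Myc barcode read proportions. Barcodes needed ≥10^−7 proportion in both replicates, binders ≥3 barcodes per replicate, and a 10^−6 pseudocount was added; the two replicates were pooled.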

UCHL1, P09936, sequence (P09936 whole entry, looked up, the tested form may be a part): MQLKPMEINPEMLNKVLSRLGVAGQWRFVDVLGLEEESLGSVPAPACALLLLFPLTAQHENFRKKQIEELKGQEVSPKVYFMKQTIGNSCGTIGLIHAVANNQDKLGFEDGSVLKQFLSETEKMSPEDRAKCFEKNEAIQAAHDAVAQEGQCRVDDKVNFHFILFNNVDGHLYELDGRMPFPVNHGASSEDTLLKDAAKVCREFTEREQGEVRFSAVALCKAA

B1: uchl1_2_7538 (protein)
chain: KTRFVGVLVKITAKDEKTGKVYRARRTLIGTASGIPAMAEEVERLVLEFQERTGVPVRVEVHVYASDEETAELARREFERMAERLAEHGIEVTVTVTVVE
B1 was tested. Which “median log2 fold change” value did it give?
The value was -0.55.

B2: uchl1_2_7553 (protein)
chain: KTKFVGVLVTIRAVNPETGKEYRSRRTLIGTADAIEALAEEVYELVLRFKEATGAPVEVDVRVYVSDEETAERAREAFKKLEERLKAEGVKARVEVTVVK
With B2 as the binder, how does the “median log2 fold change” value read?
The value was -0.615.

B3: uchl1_2_7547 (protein)
chain: KTEFVGVLVTITSVNPETGETFVARRTLIGTASSIEAMAKEIKELALAFKADTKGDTTVDVEVVVSSKEVAEKAKKALEELKKELEAEGIKFNYKITVVE
With B3 as the binder, how does the “median log2 fold change” value read?
Its value is -0.0935.

B4: uchl1_2_7549 (protein)
chain: EPQFVGVLVTVTSTNPETGKVYKSRRNFIGTADAIPALFKEVLEYVLTFKEANGGKTKVKLEIVVSTKEVAEKAKKEAEKLKKELAKEGIEAEVKITVVE
With B4 as the binder, how does the “median log2 fold change” value read?
The value was -0.1.

B5: uchl1_2_7544 (protein)
chain: KTKFVGVKVTLTSYDEKTGKEYKSTHTLIGTEEAVEAMAKEIAELIRTFYDATGVPVKVDVTIYSSSEEVAEKLEKELKKEVEKLKKEGIDVTLTITKKV
How did the “median log2 fold change” value turn out when B5 was run?
Its value is -0.358.

B6: uchl1_2_7551 (protein)
chain: KSVFVGVLVTIRATDAATGETLVSRRTLIGTESSIKKLAEEVKELVLEFKARTGGPVEVDITVYSSKEEVAKKAKEEFEKLKKELAAEGVTANVNVILSK
Which “median log2 fold change” value does the source give for B6 here?
Its value is -0.159.

B7: uchl1_2_7541 (protein)
chain: KTKFIGVLVTLTSYDAATGRTYRARRTLIGTESGIEAMAAEVAELVRTFHDATGQPVAVDVRIVSSDEAVAEALEAALKAAEAALKAEGVDVTLTITKDV
Which “median log2 fold change” value does the source give for B7 here?
The value was -0.304.

B8: uchl1_2_7548 (protein)
chain: KAEFVGALVTITSTNPETGEVRVARRTLIGLASDIDALMEEIERLVLDFQADTGGATRVRIRIVVSSEEVAERARAAAEEMKARLAAEGIEVEVEIEVVE
Which “median log2 fold change” value does the source give for B8 here?
The value was -0.489.

B9: uchl1_2_7545 (protein)
chain: KTKFVGVLVTLRSYDPETGREYVSRRTLIGTEEAVEAMAEEIAELIRRFHDRTGVPVDVDVTIYSSSKEVAEELKKKLEEEVKKLKAEGIDVTLTVTLKV
For B9, which “median log2 fold change” value is on record?
The value was 0.0138.

B10: uchl1_2_7542 (protein)
chain: KPKFIGLKVTLTSYDEKTGKTYKATRTLIGTESGIEAMAKEVGELVRTFYDATGVPVKVDVTIVSSDEEVAKKLEEALRKMEEELKKEGVPVELNIKKEV
How did the “median log2 fold change” value turn out when B10 was run?
The value was -0.0683.

B11: uchl1_2_7543 (protein)
chain: KPVFVGVLLELEARDEATGRVYRARRTLIGTEDGIEAMAEEVRRLVREFWEATGVPVRARVTIVSTREEVAERLRRALEAAHEELRAEGIDVTLEITVRV
How did the “median log2 fold change” value turn out when B11 was run?
Its value is 0.327.

B12: uchl1_2_7539 (protein)
chain: KTKFVGALVEITAKDEKTGKVYRSRRTLIGTESAIEAMAKEIKELVLNFKEETGVPVEVKVTVYAENKETAEKMKKELEKMAKELAKEGIKVEIEVKLVE
With B12 as the binder, how does the “median log2 fold change” value read?
The value was -0.811.

B13: uchl1_2_7550 (protein)
chain: EPRFVGVLVTVTSTNPETGEVFRSRRNFIGTADAVAAMMAEVEEYVLRFKEVNGGAVAVDLHVVVSTEEDAARARAEAAKLAARLAAEGITATVTVTVVE
Which “median log2 fold change” value does the source give for B13 here?
Its value is -0.0947.

B14: uchl1_2_7552 (protein)
chain: KTQFVGVLVTITSTNPETGEVKTVRKTLIGTEEGIEAMAKEILEMALEFKEQTKGPVEVKVEVVVSTEETAKKMEEELKKLEEELKKEGIKVEVEVKVVK
B14 was tested. Which “median log2 fold change” value did it give?
Its value is 0.325.

B15: uchl1_2_7540 (protein)
chain: KSVFVGVLVTLRSYDEATGKEYVSRRTLIGTEDSIEALAEEVAELIRAFYEQTGVPVQADVTIVSSSREVAERLAEALRAREAELRAEGVDVTLTITVRV
For B15, which “median log2 fold change” value is on record?
Its value is -0.377.

B16: uchl1_2_7546 (protein)
chain: KTQFVGALVKMEAYDEETGKTYKSTRTLIGTADAIEKMAEEIYELALNFKDTVGVPVKVKVDVVVASEETKKKAEAALKKMKEKLKKEGIEVEVKVTVVE
B16 was tested. Which “median log2 fold change” value did it give?
The value was -1.13.
